Screening results (PubChem)
The list is not random: actives were taken first. Their share in the collection is about 3.1%.
PLK1 PBD inh = blocks phosphopeptide binding to human PLK1 polo-box domain; 2.8% of 360,000 active; Plk1 PBD binding of FITC phosphopeptide, fluorescence polarization; Potency, µM, for the others: max response, negative = inhibition, most hits filed as inhibitors; AID 720504; also: series mostly up to about 57 µM; % is scaled to controls: 0 for no effect and ±100 for the full control effect; nearly all actives have a fitted effect of over 65% in size
VDR inhibitor = inhibitors of human vitamin D receptor. AID 504847. P11473. 0.93% of 400,000 active. VDR-SRC2-3 peptide fluorescence polarization, 2 h. Potency, µM, without a hit: max response, negative = inhibition, actives largely listed as inhibitors; also: % is scaled to controls: 0 for no effect and ±100 for the full control effect
Target sequence (P11473 whole entry, looked up): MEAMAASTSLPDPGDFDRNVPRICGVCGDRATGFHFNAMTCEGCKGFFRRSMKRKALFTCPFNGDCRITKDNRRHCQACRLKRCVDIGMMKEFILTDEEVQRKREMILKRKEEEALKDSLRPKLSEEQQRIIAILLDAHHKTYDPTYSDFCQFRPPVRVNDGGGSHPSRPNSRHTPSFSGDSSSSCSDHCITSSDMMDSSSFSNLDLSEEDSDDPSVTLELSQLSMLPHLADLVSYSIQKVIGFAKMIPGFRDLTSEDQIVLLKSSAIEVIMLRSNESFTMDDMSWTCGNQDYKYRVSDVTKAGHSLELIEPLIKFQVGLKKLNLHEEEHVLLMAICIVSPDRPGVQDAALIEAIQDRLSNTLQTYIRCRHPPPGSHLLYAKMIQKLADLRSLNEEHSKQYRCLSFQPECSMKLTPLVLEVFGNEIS
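Two reagent solutions held at 4 deg C in the dark were dispensed, compounds pinned at 23 nl, and the mixture incubated 2 h at room temperature. Read-out: fluorescence polarization of VDR–SRC2-3 peptide binding.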
ASM inhibitor = inhibitors of human secretory acid sphingomyelinase; placental ASM, HMU-PC fluorogenic substrate, 60 min; 0.006% of 340,000 active; AID 504937; Potency, µM (doses to about 57.5 µM), for inactives: top-dose activity change, negative = inhibition, usual class: inhibitors; P17405
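Steps: dispense placental human ASM, pin compound, wait 10 min at room temperature, add HMU-PC0 substrate at 9 uM final, incubate 60 min at 37 °C, add stop solution raising pH to 10, read fluorescence.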
TDP1 inh = blocks human tyrosyl-DNA phosphodiesterase 1; Q9NUW8; recombinant TDP1, AlphaScreen DNA substrate cleavage; Potency, µM (top dose mostly 130 µM), for the others: at the highest dose activity change, negative = inhibition, usual class: inhibitors; 0.28% of 350,000 active; AID 485290; also: % is scaled to controls: 0 for no effect and ±100 for the full control effect; nearly all actives have a fitted effect of over 40% in size
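Compounds were preincubated with Tdp1 (1 nM final) for 15 min at room temperature before substrate (15 nM final) started a 5 min reaction; beads (10 ug/ml final) were then added for 10 min before AlphaScreen detection.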
Pin1 inhibitor = inhibitors of human Pin1; Q13526; Pin1 FP peptide displacement, HiFluor488, 10 min; Potency, µM (doses to about 115 µM), without a hit: at the highest dose activity, negative = inhibition, usual class: inhibitors; 0.009% of 390,000 active; active = well fitted inhibition curve with a large enough effect in the polarisation, with a control signal flat, not every such curve was filed as active; inconclusive = small, poorly fitted or top-dose-only effect, or effect the other way, or a change in a side signal; inactive = no such curve, though single readings can be large or run the other way; the % refers to the polarisation; also: % is scaled to controls: 0 for no effect and ±100 for the full control effect
Target sequence (Q13526 whole entry, looked up): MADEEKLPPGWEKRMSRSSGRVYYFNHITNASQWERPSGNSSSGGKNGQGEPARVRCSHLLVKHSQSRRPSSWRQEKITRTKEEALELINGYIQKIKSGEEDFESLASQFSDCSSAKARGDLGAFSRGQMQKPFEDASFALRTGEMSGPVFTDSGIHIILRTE
Tb PFK inh = inhibitors of T. brucei phosphofructokinase | O15648 | 0.17% of 330,000 active | AID 485367 | Potency, µM (top dose mostly 57.5 µM), without a hit: at the highest dose activity, negative = inhibition, most hits filed as inhibitors | T. brucei PFK, ADP-Glo luminescence;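 also: 0% = uninhibited 1x PFK enzyme wells and -100% = no-enzyme wells; nearly all actives have a fitted effect of over 60% in size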
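1.25 nM PFK with 0.5 mM F6P and 0.1 mM ATP in 0.1 M TEA pH 8.0, 5 mM MgCl2, incubated 45 min at room temperature; ADP measured by ADP-Glo luminescence; compounds titrated up to 57 uM.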
An asterisk follows results filed as active; i = inactive; ? = inconclusive; . = not tested or not shown; ! = a repeat was not active. Unless noted, calls follow the shape of the dose curve; as a rule, active = well fitted curve in the direction sought with a large enough effect; inconclusive = small, poorly fitted or top-dose-only effect, or another doubt; inactive = no such curve, though single readings can be large; an effect the other way counts as inactive or inconclusive. Potency is read from the fitted curve at half-maximal effect.

SMILES | PLK1 PBD inh | VDR inhibitor | ASM inhibitor | TDP1 inh | Pin1 inhibitor | Tb PFK inh
S=C(c1ccccc1)N1CCN(c2ccccc2)CC1 | 27µM* | -12% | -1% | . | -3% | .
CCN1CCC(N(Cc2cccc(OC)c2)C(=O)Nc2cccc(C)c2C)CC1 | . | -2% | . | 2% | -10% | .
COc1ccc(OC)c(NC(=O)c2cccc3c2C(=O)N(C2CCCCC2)C3)c1 | 7% | 22µM*! | -3% | 6% | -4% | -10%
O=C(c1ccco1)N1CCN(C(=O)c2ccc(-c3ccc([N+](=O)[O-])cc3)o2)CC1 | -21% | -27% | -12% | 35µM* | . | ?
Cc1ccc(OCC(=O)NNC(=O)CCc2ccccc2)cc1 | -9% | -7% | 1% | 1% | 6% | -1%
O=C(O)CCCCCN1C(=O)/C(=C\c2ccc(-c3ccc(Cl)cc3)o2)SC1=S | -15% | 8% | -23% | 40µM* | ? | -2%
CC1(CCc2ccccc2)NC(=O)N(CC(=O)O)C1=O (stereo not drawn) | 24µM* | ? | 3% | . | 2% | -2%
O=C1OC2(c3ccc(O)cc3Oc3cc(O)ccc32)c2ccccc21 | . | -1% | . | 29% | . | .
Cc1cccc(OCc2nnc(SCC(=O)NCCc3ccccc3)o2)c1 | -3% | -9% | 2% | -1% | 9% | 5%
Cc1noc(NS(=O)(=O)c2ccc(NC(=O)CSc3nc4ccccc4s3)cc2)c1C | 17µM* | ? | 4% | 8% | -13% | -18%
CCOC(=O)C1=C(O)c2ccccc2C(=O)/C1=C\c1ccc(CC)cc1 | 3µM* | 3.5µM* | 3% | 5% | -5% | 12%
Cc1ccc(NC(=O)CN2C(=O)S/C(=C\c3ccc(-c4cccc(C(=O)O)c4C)o3)C2=O)cc1C | 19µM* | -19% | 123% | 79µM* | ? | -1%
Cc1cc(NC(=O)c2ccc(C(C)(C)C)cc2)no1 | ? | 4% | 4% | . | 0% | .
CCc1ccc(-c2c(C)sc(NC(C)=O)c2C(N)=O)cc1 | 27µM* | -13% | 0% | 0% | -11% | 2%
Cc1cc(N2C(=O)C(O)=C(C(=O)c3cc4ccccc4o3)C2c2cccs2)no1 (stereo not drawn) | ? | -16% | 9% | 7% | 5% | -20%
COC(=O)c1ccccc1NS(=O)(=O)c1ccc(O)c(C(=O)O)c1 | -1% | -5% | 8% | -2% | 9% | 38µM*
CC(C)(C)NCC(O)COCc1ccc(Cl)cc1 (stereo not drawn) | 24µM* | -18% | -2% | 2% | 9% | -2%
O=[N+]([O-])c1cnccc1Nc1ccccc1 | 27µM* | ? | -4% | 3% | -9% | -6%
COc1cc(C2C(=O)N(C3CCCCC3)CC(=O)N2Cc2ccc(C)cc2)ccc1OC(C)C (stereo not drawn) | . | 13% | . | 5% | -8% | .
NCCNCCN | . | 16µM* | . | 3% | . | .
N#Cc1nc(Nc2cc(F)cc(F)c2)c2ncn(CCCN3CCCC3)c2n1 | . | . | . | . | 7% | .
CCC(=O)Nc1c(S(=O)(=O)c2ccccc2)c2nc3ccccc3nc2n1C(C)c1ccccc1 (stereo not drawn) | -14% | -13% | i | 3% | 14% | 0%
O=C(O)c1ccc(Cl)cc1Cl | . | . | . | 4% | . | .
CSc1cccc(NC(=O)Cn2c3ncccc3c(=O)n2-c2ccc(C)cc2)c1 | . | -2% | . | -8% | 11% | .
O=C(CNC(=O)c1ccccc1)OC(Cc1ccccc1)C(=O)Nc1cc(C(F)(F)F)ccc1Cl (stereo not drawn) | . | . | . | -3% | ? | .
SMILES | PLK1 PBD inh | VDR inhibitor | ASM inhibitor | TDP1 inh | Pin1 inhibitor | Tb PFK inh
Cc1nc(-c2ccccn2)nc(SCC(=O)N2CCOCC2)c1Cl | 24µM* | -8% | 0% | 5% | -16% | 7%
Cc1ccc(CSc2nc3ccc(NC(=O)COc4ccccc4)cc3s2)cc1 | . | 5% | . | 8% | -2% | .
CC1=C(C)/C(=N\OS(=O)(=O)c2ccccc2)C=CC1=O | ? | 35µM* | -4% | 10% | 7% | 0%
O=C(O)CCc1cc(F)c(S(=O)(=O)N2CCN(S(=O)(=O)c3ccc4c(c3)OCCO4)CC2)cc1F | . | . | . | 2% | -10% | .
Cc1ccc(/C=C2/C(=O)c3ccc(C(=O)O)cc3C2=O)o1 | 24µM* | 1% | 4% | 3.5µM* | ? | -19%
COC(=O)C1=C[C@@H](C(=O)OC)[C@@H]2C3=C(C(=O)[C@@]2(CC(C)C)NC(=O)c2ccccc2)[C@H](C)n2c(=O)n(-c4ccccc4)c(=O)n2[C@@H]3C1 | . | -5% | . | 12% | -1% | .
Cc1ccc(C(=O)NCc2ccccc2)cc1NC(=O)c1nsc2ccccc12 | . | 9% | . | 3% | 3% | .
CCCc1nnc(NC(=O)CCS(=O)(=O)Cc2ccccc2)s1 | -19% | 24% | -12% | 4% | -5% | 4%
CCn1cc(C(=O)O)c(=O)c2cc(F)c(N3CCN(C(=S)NC(=O)c4cccc(C)c4)CC3)cc21 | -5% | 3% | -4% | . | -5% | -5%
CC(C)(C)Cc1nnc(NC(=O)CSc2ccccc2)s1 | 5.3µM* | 28µM* | 0% | . | 4% | ?
CC[C@H](C)[C@H](NC(=O)[C@H](CCC(=O)O)NC(=O)[C@@H](N)CO)C(=O)N[C@@H](CCC(N)=O)C(=O)N[C@@H](CC(C)C)C(=O)N[C@@H](CCSC)C(=O)N[C@@H](Cc1cnc[nH]1)C(=O)N[C@@H](CC(N)=O)C(=O)N[C@@H](CC(C)C)C(=O)NCC(=O)N[C@@H](CCCCN)C(=O)N[C@@H](Cc1cnc[nH]1)C(=O)N[C@@H](CC(C)C)C(=O)N[C@@H](CC(N)=O)C(=O)N[C@@H](CO)C(=O)N[C@@H](CCSC)C(=O)N[C@@H](CCC(=O)O)C(=O)N[C@@H](CCCNC(=N)N)C(=O)N[C@H](C(=O)N[C@@H](CCC(=O)O)C(=O)N[C@@H](Cc1c[nH]c2ccccc12)C(=O)N[C@@H](CC(C)C)C(=O)N[C@@H](CCCNC(=N)N)C(=O)N[C@@H](CCCCN)C(=O)N[C@@H](CCCCN)C(=O)N[C@@H](CC(C)C)C(=O)N[C@@H](CCC(N)=O)C(=O)N[C@@H](CC(=O)O)C(=O)N[C@H](C(=O)N[C@@H](Cc1cnc[nH]1)C(=O)N[C@@H](CC(N)=O)C(=O)N[C@@H](Cc1ccccc1)C(=O)O)C(C)C)C(C)C | . | 14% | . | 12% | . | .
Cn1ncc2c(=S)nc(Cl)[nH]c21 | 27µM* | ? | 5% | . | 4% | .
Nc1ccccc1C#CC(=O)c1ccccc1 | 8.4µM* | ? | -11% | . | 9% | -1%
CCCOc1ccc(CNC(=O)c2cc3ccccn3n2)cc1 | . | 17% | . | 5% | -3% | .
Cc1c(C(=O)NCc2ccc(N(C)C)cc2)oc2c1-c1nn(Cc3cccc(Cl)c3)cc1CC2 | . | 10% | . | 3% | 27% | .
O=C1C(Cl)=C(Nc2ccccc2O)C(=O)N1c1ccccc1 | 8.4µM* | ? | -1% | 6% | 5% | -24%
Cc1ccccc1-c1cc(C(=O)Nc2sc(C)c(C)c2C(N)=O)c2ccccc2n1 | 27µM* | -1% | -17% | 7% | 10% | -13%
NCCCCCc1nnc(SCc2ccc(F)cc2)o1 | . | ? | . | -3% | 2% | .
